RGS4 inhibitor – human RGS4 inhibition; Transcreener GDP fluorescence polarization, RGS4-accelerated GTP hydrolysis; Potency, µM (doses to about 114 µM), inactives show top-dose activity change, negative = inhibition, usual class: inhibitors; 390,000 tested, 0.039% active; P49798; active = well fitted inhibition curve with a large enough effect; inconclusive = small, poorly fitted or top-dose-only effect; inactive = no such curve, though single readings can be large or run the other way; also: potency is read from the fitted curve at half-maximal effect; % is scaled to controls: 0 for no effect and ±100 for the full control effect; nearly all actives have a fitted effect of over 75% in size
Target sequence (P49798 whole entry, looked up): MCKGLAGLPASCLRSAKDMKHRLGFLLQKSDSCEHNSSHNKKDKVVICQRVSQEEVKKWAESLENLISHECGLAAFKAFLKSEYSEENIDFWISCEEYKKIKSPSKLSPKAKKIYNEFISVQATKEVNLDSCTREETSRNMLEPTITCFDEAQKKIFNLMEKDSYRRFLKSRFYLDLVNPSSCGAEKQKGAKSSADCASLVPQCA
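MLSMR compounds (23 nl, pin-transferred) preincubated 10 min at room temperature with a 500nM (2x) first reagent, then RGS4 at 900nM (2x) plus Transcreener GDP mix added; fluorescence polarization (620/688 nm) read before and after 90 min at 30 °C.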
DRD3 antagonist – D3 dopamine receptor (human) antagonism | P35462 | max response, negative = inhibition, % | D3R cells, DiscoveRx beta-arrestin luminescence, antagonist mode; hits give low values | 360,000 tested, 2.5% active; in the data active = max response below about -50%; inconclusive = no clear call, values can overlap the other calls; also: % is scaled to controls: 0 for no effect and ±100 for the full control effect
Target sequence (P35462 whole entry, looked up): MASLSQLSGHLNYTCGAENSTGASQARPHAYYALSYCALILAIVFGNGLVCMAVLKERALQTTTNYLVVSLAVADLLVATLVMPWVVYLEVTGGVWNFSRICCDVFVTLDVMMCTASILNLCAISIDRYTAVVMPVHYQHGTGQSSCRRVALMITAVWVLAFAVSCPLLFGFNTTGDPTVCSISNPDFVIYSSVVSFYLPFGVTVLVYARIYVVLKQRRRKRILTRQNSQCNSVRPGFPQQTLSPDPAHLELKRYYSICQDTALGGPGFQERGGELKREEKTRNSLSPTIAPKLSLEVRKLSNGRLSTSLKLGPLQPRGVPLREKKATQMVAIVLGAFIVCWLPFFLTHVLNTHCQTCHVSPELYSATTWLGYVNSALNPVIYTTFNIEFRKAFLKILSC
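Cells plated overnight at 1500 cells/well, then exposed to library compounds with dopamine controls for 90 minutes at 37 degrees C. DiscoveRx reagent added for 30–60 minutes at room temperature; luminescence read, quantitative HTS format.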
uPA surface inh – blocks generation of uPA at the cell surface; Potency, µM (highest dose often 38.3 µM), inactives show at the top dose activity change, negative = inhibition, actives largely listed as inhibitors; AID 540303; 330,000 tested, 0.31% active; cell surface uPA generation assay, qHTS; active = well fitted inhibition curve with a large enough effect; inconclusive = small, poorly fitted or top-dose-only effect; inactive = no such curve, though single readings can be large or run the other way; tested in mouse RAW 264.7 cells; also: potency is read from the fitted curve at half-maximal effect; % is scaled to controls: 0 for no effect and ±100 for the full control effect; nearly all actives have a fitted effect of over 55% in size
DRD3 agonist – agonists of human D3 dopamine receptor; D3R DiscoveRx beta-arrestin cells, luminescence, 90 min; AID 652048; P35462; max activation, %; 410,000 tested, 0.58% active; in the data active = max activation above about 30%; also: 0% is about no effect
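Agonist mode: compounds and dopamine controls were applied to plated cells for 90 min at 37 degrees C after an overnight attachment at 1500 cells/well. Luminescent read-out followed 30 - 60 minutes at room temperature with DiscoveRx detection reagent.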
An asterisk follows results filed as active; i = inactive; ? = inconclusive; · = no result shown; ! = a repeat was not active; [ ] = remark or other dose. Most compounds without a hit are left out; they make up all but 3.1% or so of the library.

SMILES	RGS4 inhibitor	DRD3 antagonist	uPA surface inh	DRD3 agonist
CCO[C@@H]1OC(C(=O)NCc2ccccc2)=C[C@H](c2csc3ccccc23)[C@H]1CCCO	8%	?	?	-2
C[n+]1c2ccccc2nc2ccc(NCCO)cc21	?	-54*	-6%	-23
O=C1NCN(c2ccccc2)C12CCN(C(c1cccc3ccccc13)c1nnnn1C1CCCCC1)CC2 (configuration not stated)	·	-70*	·	-12
O=C(Cc1ccccc1)OCCN1CCCCC1	-9%	?	-3%	1
COc1ccccc1N1CCN(Cc2c(F)cccc2Cl)CC1	10%	0	6%	-3
CNc1cc(Cl)c2nonc2c1[N+](=O)[O-]	-32%	-109*	-8%	-19
C[C@H]1CC[C@]2(NC1)O[C@H]1C[C@H]3[C@@H]4CC[C@H]5C[C@@H](O)CC[C@]5(C)[C@H]4CC[C@]3(C)[C@H]1[C@@H]2C	·	·	·	-20
O=C1NCN(c2ccccc2)C12CCNCC2	-3%	-86*	·	-33
C[C@]12C=CC(=O)C=C1CC[C@@H]1C2=CC[C@]2(C)[C@@H](C(=O)CN3CCN(c4cc(N5CCCC5)nc(N5CCCC5)n4)CC3)CC[C@@H]12	11µM*!	-16	?	-37
O=C(O)[C@@H](O)[C@H](O)C(=O)O	9%	12	4%	3
CCCCCCC(C)(C)c1ccc([C@@H]2C[C@H](O)CC[C@H]2CCCO)c(O)c1	?	102	15%	70*
CN1CC[C@@]2(c3cccc(O)c3)Cc3nc4ccccc4cc3C[C@H]2C1	0%[56.9 µM]	·	·	·
Oc1c(Br)c(Br)c(Br)c(Br)c1Br	-9%	-55*	12%	-85
Oc1ccc2c3c1O[C@H]1c4oc5ccccc5c4C[C@]4(O)[C@H](C2)N(CC2CC2)CC[C@@]314	i	·	·	·
CCc1ccc(CN2CCN(Cc3cc(Br)ccc3O)CC2)cc1	2%	-80*	3%	-17
Cc1ccc(CN2CCCN(Cc3ccc(Cl)cc3)S2(=O)=O)cc1	17%	-18	3%	77*
C[C@H]1CCC/C=C/C2C[C@H](O)CC2[C@H](O)/C=C/C(=O)O1 (some centres not stated)	14%	5	0.32µM*	24
CC(=O)c1cccc(OCC(O)CN2CC=C(c3ccccc3)CC2)c1 (configuration not stated)	-1%	9	3%	73*
C=CCC[C@H](Cc1ccc(F)cc1)C(=O)OC[C@@H](Cc1c[nH]c2ccccc12)NC(=O)[C@@H](CC=C)CC(=O)N(CCO)Cc1ccccc1	-1%	4	-14%	-9
COC(=O)C1=C(c2cccc(OCc3ccccc3)c2)C[C@@H]2CC[C@H]1N2C(=O)NCc1ccccc1OC	13%	-52*	14µM*	-20
CCc1ccc(CN2CCN(C(=O)Cc3ccccc3)CC2)cc1	0%	-7	-3%	-2
c1ccc(CN2CCC(Nc3nc(-c4cccs4)nc4ccccc34)CC2)cc1	5%[56.9 µM]	-29	?	-7
Cc1ccc2cc(NC(=O)c3ccccc3)ccc2n1	12%	-3	?	-4
O=C(OCCc1ccccc1)c1cc(O)c(O)c(O)c1	-19%	-6	?	9
C[C@@H](Cc1cccc(C(F)(F)F)c1)NCCCc1ccccc1	i	·	·	·
SMILES	RGS4 inhibitor	DRD3 antagonist	uPA surface inh	DRD3 agonist
CCN(CC)Cc1nccn1-c1ccc([N+](=O)[O-])cc1C(=O)c1ccccc1Cl	·	·	·	-23
Cc1cccc(N2CCN(Cc3ccc4c(c3)OCO4)CC2)c1C	-7%	-105*	2%	-24
NCCCN1CCN(c2ccccc2)CC1	21%	-5	1%	-6
N#Cc1ccc2nc(-c3ccc(CN4CCC(n5c(=O)[nH]c6ccccc65)CC4)cc3)c(-c3ccccc3)nc2c1	·	-57*	·	-9
O=C(O)/C=C/CO	i	·	·	·
CC[C@@H](C(=O)[C@@H](C)[C@@H](O)[C@H](C)[C@@H]1O[C@@H]([C@@H](CC)C(=O)O)CC[C@@H]1C)[C@H]1O[C@]2(C=C[C@@H](O)[C@]3(CC[C@@](C)([C@H]4CC[C@](O)(CC)[C@H](C)O4)O3)O2)[C@H](C)C[C@@H]1C	9%	373	13%	249*
CCN1CCN(Cc2cc(Br)cc(Br)c2O)CC1	3%	?	0%	-2
C[N+]1(C)C2CC[C@H]1CC(OC(=O)C(CO)c1ccccc1)C2 (some centres not stated)	-3%	-67*	-1%	-6
[2H]C([2H])([2H])[C@H](N)Cc1ccccc1	·	·	·	7
COc1ccc2c(c1OC)CN1CCc3cc4c(cc3C1C2)OCO4 (configuration not stated)	18%	-106*	-4%	-2
COc1ccccc1N1CCN(Cc2cc(C)c(C)cc2O)CC1	-15%	-84*	1%	-16
CC(=O)O[C@@]12CO[C@@H]1C[C@H](O)[C@@]1(C)C(=O)[C@H](O)C3=C(C)[C@@H](OC(=O)[C@H](O)[C@@H](NC(=O)c4ccccc4)c4ccccc4)C[C@@](O)([C@@H](OC(=O)c4ccccc4)C12)C3(C)C (some centres not stated)	-3%	11	0.45µM*	2
COc1cc2c(cc1/C=C/[N+](=O)[O-])OCO2	?	-21	-21%	-7
CCN(CC)C(=O)N[C@H]1C[C@@H]2c3cccc4[nH]cc(c34)C[C@H]2N(C)C1	17%	-4	-1%	79*
COc1ccc(CN2CCN(Cc3ccccc3F)CC2)cc1	-9%	-73*	-7%	-38
COC(=O)C1=C(c2cccc(OCc3ccccc3)c2)C[C@@H]2CC[C@H]1N2C(=O)NCc1ccc(OC)cc1	5%	-68*	?	-19
c1ccc(CN2CCN(Cc3ccc4ccccc4c3)CC2)cc1	-49%	-69*	-2%	-15
CC[C@]1(O)CC[C@H]2[C@@H]3CCC4=CCCC[C@@H]4[C@H]3CC[C@@]21C	·	·	·	6
CNc1ccc2nc3ccccc3[n+](C)c2c1	?	-59*	4.5µM*	-11

Screening results (PubChem BioAssay)
